# From PubChem BioAssay (NCI)
# About 79,000 compounds went through this panel and 15% of them were active in at least one assay; those are over-represented in the sample as a whole. Unmarked numbers belong to inactive results. The source made the active and inactive calls. Cut-off read from the data, not from the text of the source: active = growth inhibition above about 70%; inactive = the rest.
# Assays:
# [1] = NCI Yeast Anticancer Drug Screen. Data for the rad50 strain (AID 155);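 note: 0% = growth of vehicle-only cultures of the same strain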; conditions: S. cerevisiae rad50 strain growth inhibition; at 50.0 µM; active compounds read high
# Summary of the method: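 Readout: growth inhibition relative to vehicle-treated cultures. Compound exposure was carried out in a genetically defined yeast strain deficient in DNA damage repair.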
# [2] = NCI Yeast Anticancer Drug Screen. Data for the mec2-1 strain (AID 157); conditions: S. cerevisiae mec2-1 strain, at 50.0 µM, active compounds read high
# Summary of the method: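 Readout is yeast growth inhibition, normalised to vehicle-treated controls, in the mec2-1 strain exposed to compound.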
# [3] = NCI Yeast Anticancer Drug Screen. Data for the sgs1 mgt1 strain (AID 161);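 note: 0% = growth of cultures given vehicle only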; conditions: S. cerevisiae sgs1 mgt1 strain, at 50.0 µM, active compounds read high
# Summary of the method: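 This yeast growth screen uses a strain with defined DNA-repair lesions; compound-treated growth is compared with vehicle-treated growth.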
# [4] = NCI Yeast Anticancer Drug Screen. Data for the cln2 rad14 strain (AID 165);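 note: 0% = growth equal to vehicle treated cultures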; conditions: S. cerevisiae cln2 rad14 strain, at 50.0 µM, active compounds read high
# Summary of the method: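 Relative to vehicle controls, growth inhibition of compound-treated cln2 rad14 yeast was recorded.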
# [5] = NCI Yeast Anticancer Drug Screen. Data for the bub3 strain (AID 167); conditions: S. cerevisiae bub3 mutant strain, at 50.0 µM, active compounds read high
# Summary of the method: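 Readout: yeast growth inhibition, expressed relative to vehicle-only wells. The test organism is a mutant strain from a panel with lesions in DNA repair or checkpoint genes.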
# [6] = NCI Yeast Anticancer Drug Screen. Data for the mlh1 rad18 strain (AID 175); conditions: S. cerevisiae mlh1 rad18 strain growth inhibition; at 50.0 µM; active compounds read high
# Summary of the method: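 Test agents were incubated with a yeast strain of defined genotype (DNA damage repair defect). Inhibition of growth was derived by comparison with vehicle-exposed cultures.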
Structure (SMILES),growth inhibition [1],growth inhibition [2],growth inhibition [3],growth inhibition [4],growth inhibition [5],growth inhibition [6]
CCOC(=O)C1(C)CCC(C(=O)OC)C1=O (stereo not drawn),-36.1%,-31.1%,-54.8%,-5.45%,-59.6%,-18.1%
CCOc1ccc(OCC)c(C(=O)CCC(=O)Nc2ccc(Br)cc2)c1,-8.9%,-2.9%,-8.3%,-12.8%,1.45%,-6.75%
Nc1ccc(S(=O)(=O)N/N=C/c2ccccc2)cc1,10.2%,-0.4%,12.1%,34.4%,-34%,29.8%
CCOC(=O)Nc1ccc(Cl)cc1Cl,-16.3%,-8.2%,-4.7%,-16.7%,-8.75%,1.15%
NCCCNCCCCNCCCNCc1c2ccccc2c(CNCCCNCCCCNCCCN)c2ccccc12,90.7% (active),93.1% (active),93.2% (active),91.9% (active),91.8% (active),90.8% (active)
CCOC1NC(=O)Oc2ccccc21 (stereo not drawn),4.2%,0.5%,8.1%,7.35%,10.9%,-37.4%
CCCCCCCSCC1OC(n2cnc3c(N)ncnc32)C(O)C1O (stereo not drawn),3.35%,11.1%,11.4%,5.5%,3.1%,9.3%
Cc1ccc(S(=O)(=O)N(C)c2c(N)n(C)c(=O)n(C)c2=O)cc1,2.3%,5.75%,0.7%,-49.3%,-5.55%,-4.4%
Cc1cnc2cccc(C)c2c1Cl,-29.5%,0.05%,10.3%,-16.4%,8.3%,-3.3%
Cc1oc2nc(N(C)C)n3nnnc3c2c1C,-0.35%,-8.5%,-6.15%,-4.1%,25.3%,-14.4%
CN(C)CC1CCCCC1O (stereo not drawn),-4.75%,-5.85%,-5.3%,25.1%,1.95%,-7.35%
CC(C)(C)NC(NC(C)(C)C)=C(/C=C(/Cl)[N+](=O)[O-])[N+](=O)[O-],-5.5%,-21.1%,0.45%,-10.9%,15.9%,15.1%
O=C(CN1CCOCC1)CC(O)(C(F)(F)F)C(F)(F)F,0.35%,2.05%,-1.65%,7.1%,1.85%,72.7% (active)
CC(=O)Nc1c(Cl)cc(N)cc1Cl,9.35%,-23.4%,2.3%,9.85%,-16.4%,4.3%
O=C1c2ccccc2C(=O)N1Cl,8.7%,-4.75%,-37.1%,-0.05%,2.2%,-5.75%
COc1cc(OC)c(OC)cc1/C=C/c1cc[n+](C)c2ccccc12,9.1%,-6.35%,11.6%,-0.8%,4.95%,8.05%
CC1(C)N=C(/C(Cl)=[N+](/[O-])C(=O)c2ccc(F)cc2)C(C)(C)N1O,-15.5%,-35.3%,-27.2%,16.7%,-25.8%,-25.9%
C1CCC2(CC1)CCCO2,-6.3%,6.2%,-0.9%,10.5%,23.6%,19.4%
CC(C)OC(CCCl)c1ccc(Cl)cc1 (stereo not drawn),-7%,-9.2%,-22.1%,7.2%,-37.6%,-2.25%

Structure (SMILES),growth inhibition [1],growth inhibition [2],growth inhibition [3],growth inhibition [4],growth inhibition [5],growth inhibition [6]
Cn1cnc([N+](=O)[O-])c1SCC(=O)O,-36.4%,-0.6%,-29.5%,-22.9%,-17.9%,-3.7%
CCCCCCCCCCCCNC(C)C1=C(O)c2ccccc2C(=O)C1=O (stereo not drawn),52.6%,20.3%,50%,25.9%,15%,44.9%
O=[N+]([O-])c1ccc(/C(=C/c2ccc(Cl)cc2Cl)S(=O)(=O)C(Cl)Cl)o1,98.3% (active),98.8% (active),99.1% (active),99.1% (active),98.2% (active),98% (active)
NCCNC(=O)Cc1cccc2ccccc12,-21.1%,-48%,-5.15%,3.6%,-36.5%,-3.05%
CC1C2CC(CC2O)C1(C)C (stereo not drawn),11.3%,16.6%,18.1%,24.4%,6.3%,15.9%
COc1cc2c(c(OC)c1OC)-c1ccc(SC)c(=O)cc1[C@@H](NC1OCC(O)C(O)C1O)CC2 (stereo partly drawn),20.4%,35.1%,24.1%,8.65%,21.1%,16.8%
Nc1ccc(Cl)c(N)c1,9.1%,26.4%,18.2%,20.1%,14.9%,21.9%
Cc1cc(=O)c2c([nH]1)c1c(c3[nH]c(C)cc(=O)c32)Oc2ccccc2O1,65.2%,5%,-2.95%,-10.6%,-5.55%,27.9%
CCSC(=S)S(=O)(=O)c1ccc(C)cc1,90.4% (active),93.1% (active),89.5% (active),90.5% (active),84.2% (active),92.3% (active)
CN1CCC(CN)(c2ccccc2)CC1,14.1%,14.9%,0.35%,-6.5%,9.7%,11.3%
O=C(C[N+]12CC=C(CO)C1C(O)CC2)c1ccc(Br)cc1 (stereo not drawn),5.55%,-6.25%,-15.5%,-24.4%,3.35%,-4%
CC(=O)Nc1ccc(S(=O)(=O)NN)cc1,-15.7%,-12.1%,-4.75%,10.2%,5.25%,9.1%
CCCC(=O)N[C@H]1C[C@H]2CC[C@@]1(C)C2(C)C,-31.6%,-27.4%,-15.1%,11.2%,10.3%,-1.75%
CCCCCCCCCCCCSC(=O)Nc1ccc(C(=O)OCC)cc1,24.9%,3.3%,12.7%,-39.2%,-2.55%,20.9%
CCC(C)(C1CCC(=O)CC1)C1CCC(=O)CC1,33.6%,-5.75%,-0.7%,-7%,-0.75%,7.85%
CCOC(=O)c1[nH]c2nc(N)ncc2c(=O)c1C,-0.15%,-0.95%,-0.15%,43.6%,12.8%,11.7%
COC1=NC2(C)C(C)=C(c3ccccc3)C1(C)c1ccccc12 (stereo not drawn),-12.2%,-4.4%,-14.6%,-46.8%,7.25%,-3.8%
C1=[N+](c2ccccc2)CCN1c1ccccc1,-0.7%,-18.9%,-22.1%,-27.3%,-32.1%,-20.5%
COC(=O)C1(O)CC(=O)CCC1c1ccc(OC)cc1 (stereo not drawn),9.75%,-1.35%,-14.8%,-10.3%,-38%,-17.1%
